As a reminder, the AC50 is the concentration at which the activity in the assay is half-maximal.

SMILES strings stand for the structures. Values joined by “and” are separate entries in the source; they are usually repeats but may differ in a detail not shown here. Equal values may be shown once. Some structures have more than one record in an assay (separate samples or runs), and their calls can disagree. Active and inactive are the calls of the source. Rule for the calls: active = hit-call score of the fitted dose curve at least 0.9, where 1 is the maximum; inactive = score below 0.9.

What all share (details): mRNA level, 48 h; actives raise or lower the signal
Read-out in assay [1]: ATP-citrate lyase (ACLY), ACLY (gene 47)
Briefly: LTEA_HepaRG_ACLY: Life Technologies and Expression Analysis (LTEA) Assay for ATP-citrate lyase (ACLY) using HepaRG (AID 2283466). In short, it runs like this:
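Differentiated HepaRG cells exposed 48 h in serum-free induction medium to eight half-log concentrations up to 100 uM in 0.5% DMSO, duplicates. Transcript measured by Fluidigm TaqMan qRT-PCR, normalized to ACTB, GAPDH, POLR2A; bidirectional fit versus DMSO.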

Read-out in assay [2]: Peroxisomal acyl-coenzyme A oxidase 1 (ACOX1) gene, ACOX1 (gene 51)
Briefly: LTEA_HepaRG_ACOX1: Life Technologies and Expression Analysis (LTEA) Assay for Peroxisomal acyl-coenzyme A oxidase 1 (ACOX1) gene using HepaRG (AID 2283467). In short, it runs like this: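 HepaRG cells, plated 48 h then switched to serum-free induction medium, were exposed in duplicate for 48 h to 8-point half-log concentrations up to 100 uM in 0.5% DMSO. ACOX1 mRNA was measured by qRT-PCR, normalized to ACTB/GAPDH/POLR2A, and fitted bidirectionally versus DMSO.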

Read-out in assay [3]: Alkaline Phosphatase, Placental (ALPP) gene, ALPP (gene 250)
The assay is described as follows: LTEA_HepaRG_ALPP: Life Technologies and Expression Analysis (LTEA) Assay for Alkaline Phosphatase, Placental (ALPP) gene using HepaRG (AID 2283468). The gist of the method:
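HepaRG cells plated 48 h, then exposed in duplicate for 48 h in serum-free induction medium to 8-point half-log series from 100 uM in 0.5% DMSO. ALPP mRNA by TaqMan qRT-PCR, normalized to ACTB/GAPDH/POLR2A; bidirectional fit versus DMSO.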

Read-out in assay [4]: Bcl-2 (BAD) gene, BAD (gene 572)
The assay is described as follows: LTEA_HepaRG_BAD: Life Technologies and Expression Analysis (LTEA) Assay for Bcl-2 (BAD) gene using HepaRG (AID 2283469). The gist of the method:
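Differentiated HepaRG cells were exposed in duplicate in 0.5% DMSO for 48 h to eight-point half-log concentrations up to 100 uM. BAD mRNA was measured by Fluidigm TaqMan qRT-PCR, normalized to ACTB, GAPDH and POLR2A, and fitted bidirectionally against DMSO.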

Read-out in assay [5]: Bcl-2 (BAX) gene, BAX (gene 581)
The assay is described as follows: LTEA_HepaRG_BAX: Life Technologies and Expression Analysis (LTEA) Assay for Bcl-2 (BAX) gene using HepaRG (AID 2283470). The gist of the method:
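HepaRG (human liver), 48 h exposure, duplicate wells. 8-pt curve, half-log from 100 uM, 0.5% DMSO. BAX transcript by TaqMan qRT-PCR; ACTB/GAPDH/POLR2A normalization; gain or loss vs DMSO baseline.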

Read-out in assay [6]: adenosine kinase (ADK) gene, ADK (gene 132)
The assay is described as follows: LTEA_HepaRG_ADK: Life Technologies and Expression Analysis (LTEA) Assay for adenosine kinase (ADK) gene using HepaRG (AID 2283471). The gist of the method:
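HepaRG (human liver), 48 h chemical exposure, 8-pt half-log series, top 100 uM, 0.5% DMSO vehicle. Readout: ADK mRNA by qRT-PCR vs housekeeping genes; bidirectional curve fit relative to DMSO baseline.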

Read-out in assay [7]: Alpha-fetoprotein (AFP) gene, AFP (gene 174)
The assay is described as follows: LTEA_HepaRG_AFP: Life Technologies and Expression Analysis (LTEA) Assay for Alpha-fetoprotein (AFP) gene using HepaRG (AID 2283472). The gist of the method: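 HepaRG, single lot; 48 h post-plating -> serum-free induction medium; cpd 8-pt, 100 uM top, half-log, 0.5% DMSO, duplicate, 48 h. RNA -> qRT-PCR AFP, norm ACTB/GAPDH/POLR2A. Bidirectional fit vs DMSO.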

Read-out in assay [8]: Apoptosis regulator Bcl-2 (Homo sapiens) (UniProt P10415)
The assay is described as follows: LTEA_HepaRG_BCL2: Life Technologies and Expression Analysis (LTEA) Assay for Bcl-2 gene using HepaRG (AID 2283475). The gist of the method: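 HepaRG, plated 48 h then switched to serum-free induction medium; dosed 48 h, 8 conc. (max 100 uM, half-log steps), duplicate, 0.5% DMSO. Lysis in RLT, RNA isolated, TaqMan qRT-PCR for BCL2; ACTB/GAPDH/POLR2A normalisation; bidirectional fit vs DMSO.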

Read-out in assay [9]: Bcl-2 (BID) gene, BID (gene 637)
Briefly: LTEA_HepaRG_BID: Life Technologies and Expression Analysis (LTEA) Assay for Bcl-2 (BID) gene using HepaRG (AID 2283476). In short, it runs like this:
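Transcript levels of BID, measured by qRT-PCR and normalized to three housekeeping genes, were fitted bidirectionally against DMSO controls. Cells were HepaRG, dosed 48 h at up to 100 uM.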

Read-out in assay [10]: Caspase-3 (Homo sapiens) (UniProt P42574)
The assay is described as follows: LTEA_HepaRG_CASP3: Life Technologies and Expression Analysis (LTEA) Assay for cysteine-aspartic acid protease (CASP3) using HepaRG (AID 2283477). In short, it runs like this: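 Differentiated HepaRG cells, plated 48 h, were treated in duplicate in serum-free induction medium for 48 h with eight half-log concentrations up to 100 uM in 0.5% DMSO. CASP3 mRNA measured by qRT-PCR, normalized to ACTB, GAPDH, POLR2A.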

Read-out in assay [11]: Cytochrome P450 (CYP24A1), CYP24A1 (gene 1591)
Briefly: LTEA_HepaRG_CYP24A1: Life Technologies and Expression Analysis (LTEA) Assay for Cytochrome P450 (CYP24A1) using HepaRG (AID 2283478). In short, it runs like this: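 HepaRG cells plated 48 h, then exposed in duplicate in serum-free induction medium for 48 h to 8-point half-log series from 100 uM in 0.5% DMSO. CYP24A1 mRNA by Fluidigm qRT-PCR, normalized to ACTB, GAPDH, POLR2A; bidirectional fit versus DMSO.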

Read-out in assay [12]: Cytochrome P450 (CYP1A2), CYP1A2 (gene 1544)
Briefly: LTEA_HepaRG_CYP1A2: Life Technologies and Expression Analysis (LTEA) Assay for Cytochrome P450 (CYP1A2) using HepaRG (AID 2283479). The gist of the method:
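Differentiated human HepaRG cells in serum-free induction medium exposed 48 hours in duplicate to 8 half-log concentrations from 100 uM, 0.5% DMSO. CYP1A2 mRNA quantified by qRT-PCR, normalized to ACTB, GAPDH and POLR2A; bidirectional fitting versus DMSO.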

Read-out in assay [13]: cysteine-aspartic acid protease (CASP8), CASP8 (gene 841)
The assay is described as follows: LTEA_HepaRG_CASP8: Life Technologies and Expression Analysis (LTEA) Assay for cysteine-aspartic acid protease (CASP8) using HepaRG (AID 2283480). The gist of the method:
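Differentiated HepaRG cells in serum-free induction medium, 48 h exposure, eight-point half-log series from 100 uM in 0.5% DMSO, duplicates. CASP8 mRNA by qRT-PCR, normalized to ACTB, GAPDH, POLR2A; bidirectional fit versus DMSO.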

Read-out in assay [14]: Cytochrome P450 (CYP2B6), CYP2B6 (gene 1555)
The assay is described as follows: LTEA_HepaRG_CYP2B6: Life Technologies and Expression Analysis (LTEA) Assay for Cytochrome P450 (CYP2B6) using HepaRG (AID 2283481). In short, it runs like this:
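Differentiated human HepaRG cells in serum-free induction medium, dosed in duplicate for 48 h over 8 half-log concentrations topping at 100 uM (0.5% DMSO). CYP2B6 mRNA measured by TaqMan qRT-PCR, normalized to ACTB, GAPDH, POLR2A; bidirectional fit versus DMSO.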

Read-out in assay [15]: Cytochrome P450 2C19 (Homo sapiens) (UniProt P33261)
The assay is described as follows: LTEA_HepaRG_CYP2C19: Life Technologies and Expression Analysis (LTEA) Assay for CYP2C19 using HepaRG (AID 2283482). The gist of the method:
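Differentiated HepaRG cells in serum-free induction medium exposed 48 h in duplicate, 8 concentrations from 100 uM by half-log steps in 0.5% DMSO. CYP2C19 mRNA measured by TaqMan qRT-PCR, normalized to ACTB, GAPDH, POLR2A. Bidirectional fit versus DMSO.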

Read-out in assay [16]: CYP2C8 (gene 1558)
Briefly: LTEA_HepaRG_CYP2C8: Life Technologies and Expression Analysis (LTEA) Assay for CYP2C8 using HepaRG (AID 2283483). In short, it runs like this:
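Differentiated HepaRG cells in serum-free induction medium exposed 48 h in duplicate to 8 half-log concentrations from 100 uM in 0.5% DMSO. CYP2C8 mRNA by qRT-PCR normalized to ACTB, GAPDH, POLR2A; bidirectional fit versus DMSO.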

Read-out in assay [17]: CYP2C9 (gene 1559)
Briefly: LTEA_HepaRG_CYP2C9: Life Technologies and Expression Analysis (LTEA) Assay for CYP2C9 using HepaRG (AID 2283484). The gist of the method:
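Differentiated human HepaRG cells in serum-free induction medium were exposed 48 h to chemicals in 8-point half-log series from 100 uM (0.5% DMSO), in duplicate. CYP2C9 mRNA was measured by qRT-PCR, normalized to ACTB/GAPDH/POLR2A, with bidirectional fitting versus DMSO.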

Read-out in assay [18]: Broad substrate specificity ATP-binding cassette transporter ABCG2 (Homo sapiens) (UniProt Q9UNQ0)
Briefly: LTEA_HepaRG_ABCG2: Life Technologies and Expression Analysis (LTEA) Assay for ABC Transporter (ABCG2) using HepaRG (AID 2283465). In short, it runs like this:
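Differentiated HepaRG cells were exposed for 48 h in serum-free induction medium to 8 half-log concentrations, top 100 uM, in 0.5% DMSO. ABCG2 mRNA was measured by qRT-PCR, normalized to ACTB, GAPDH and POLR2A, with bidirectional fitting versus DMSO.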

Read-out in assay [19]: Apolipoprotein A-V (APOA5) gene, APOA5 (gene 116519)
Briefly: LTEA_HepaRG_APOA5: Life Technologies and Expression Analysis (LTEA) Assay for Apolipoprotein A-V (APOA5) gene using HepaRG (AID 2283474). In short, it runs like this: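 Differentiated HepaRG cells in serum-free induction medium, exposed 48 h in duplicate to eight half-log concentrations topping at 100 uM (0.5% DMSO). APOA5 mRNA by Fluidigm TaqMan qRT-PCR, normalized to ACTB, GAPDH and POLR2A; bidirectional fit versus DMSO.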

Chain of Cytochrome P450 2C19 (Homo sapiens) (P33261 whole entry, looked up): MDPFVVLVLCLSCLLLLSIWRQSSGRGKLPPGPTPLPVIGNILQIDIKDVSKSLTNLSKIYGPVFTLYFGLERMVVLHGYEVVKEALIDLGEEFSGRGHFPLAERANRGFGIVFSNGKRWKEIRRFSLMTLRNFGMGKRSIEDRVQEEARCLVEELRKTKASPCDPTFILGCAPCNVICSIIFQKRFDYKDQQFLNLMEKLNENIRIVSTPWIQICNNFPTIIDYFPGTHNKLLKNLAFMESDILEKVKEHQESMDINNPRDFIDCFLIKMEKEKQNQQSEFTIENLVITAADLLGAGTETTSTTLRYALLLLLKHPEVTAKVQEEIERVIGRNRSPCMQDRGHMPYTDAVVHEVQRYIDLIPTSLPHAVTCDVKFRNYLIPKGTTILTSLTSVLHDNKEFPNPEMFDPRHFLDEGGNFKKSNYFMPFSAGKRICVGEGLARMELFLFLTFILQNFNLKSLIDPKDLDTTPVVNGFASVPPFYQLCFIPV
Chain of Caspase-3 (Homo sapiens) (P42574 whole entry, looked up): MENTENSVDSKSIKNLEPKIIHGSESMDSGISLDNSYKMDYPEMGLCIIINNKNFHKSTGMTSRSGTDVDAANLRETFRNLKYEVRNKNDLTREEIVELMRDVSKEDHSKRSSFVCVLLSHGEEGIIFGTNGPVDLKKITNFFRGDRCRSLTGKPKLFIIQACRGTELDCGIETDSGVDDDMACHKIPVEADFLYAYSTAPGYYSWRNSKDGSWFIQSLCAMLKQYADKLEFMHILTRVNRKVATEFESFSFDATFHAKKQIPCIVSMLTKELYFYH
Chain of Apoptosis regulator Bcl-2 (Homo sapiens) (P10415 whole entry, looked up): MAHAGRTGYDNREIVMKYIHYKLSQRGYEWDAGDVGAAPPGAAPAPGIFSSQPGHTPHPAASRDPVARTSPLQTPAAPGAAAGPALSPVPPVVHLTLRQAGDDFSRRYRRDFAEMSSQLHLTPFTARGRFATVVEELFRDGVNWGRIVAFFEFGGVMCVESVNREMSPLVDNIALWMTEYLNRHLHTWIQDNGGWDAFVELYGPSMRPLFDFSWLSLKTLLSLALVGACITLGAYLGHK
Chain of Broad substrate specificity ATP-binding cassette transporter ABCG2 (Homo sapiens) (Q9UNQ0 whole entry, looked up): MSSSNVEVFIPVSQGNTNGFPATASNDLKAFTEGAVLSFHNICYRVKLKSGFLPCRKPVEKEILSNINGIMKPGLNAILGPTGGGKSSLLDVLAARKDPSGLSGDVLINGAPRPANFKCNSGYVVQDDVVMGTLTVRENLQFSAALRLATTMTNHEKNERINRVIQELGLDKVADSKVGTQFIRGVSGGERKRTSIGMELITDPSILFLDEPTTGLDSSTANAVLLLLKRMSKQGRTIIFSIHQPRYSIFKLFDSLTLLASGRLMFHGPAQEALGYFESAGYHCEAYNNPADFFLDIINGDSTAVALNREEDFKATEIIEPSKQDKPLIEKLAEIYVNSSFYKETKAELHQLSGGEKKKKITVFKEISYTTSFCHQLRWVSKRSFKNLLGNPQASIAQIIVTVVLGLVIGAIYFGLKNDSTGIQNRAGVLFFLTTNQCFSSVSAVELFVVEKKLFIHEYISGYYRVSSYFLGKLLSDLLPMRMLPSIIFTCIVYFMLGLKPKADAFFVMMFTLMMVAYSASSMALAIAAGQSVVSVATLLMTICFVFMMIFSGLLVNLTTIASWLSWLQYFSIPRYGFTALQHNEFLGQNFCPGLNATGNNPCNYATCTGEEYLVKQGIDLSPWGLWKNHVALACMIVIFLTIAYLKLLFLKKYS

Consider `CC(C)(C)c1ccc(CSc2cnn(C(C)(C)C)c(=O)c2Cl)cc1`, for which the AC50 was 1.72 µM (active) in assay [1]; 1.08 µM (active) in assay [3]; 6.27 µM (active) in [5]; 2.47 µM (active) in [7]; 2.89 µM (active) in [8]; 2.36 µM (active) in assay [12]. The concentration at half-maximal activity (AC50) in assay [13] is 12.8 µM (active); in [14] it was 1.54 µM (active); in [15], 28 µM (active); in [16], 22.5 µM (active); in [17] it was 13.4 µM (active). The call in assay [2], in [4], in assay [6], in assay [9], in assay [10] and in assay [11] was inactive.
Take `C=CCC1=C(C)C(OC(=O)C2C(C=C(C)C)C2(C)C)CC1=O` (configuration not stated): the AC50 is 90.9 µM (active) in [2]; 92.4 µM (active) and 71.1 µM (active) in assay [3]; 90.3 µM (active) and 79.8 µM (active) and 66.3 µM (active) in assay [7]; 12.1 µM (active) and 90.6 µM (active) and 11.7 µM (active) in assay [14]; 91.5 µM (active) in [15]; 85.6 µM (active) in [16]. Further, the AC50 in [17] is 87.4 µM (active). For the same compound, the call in assay [2], in assay [3], in [4], in assay [5], in [6] and in assay [8] was inactive. Moreover, the compound was called inactive in [9], in assay [10], in assay [11], in assay [12], in assay [13] and in assay [15]. Besides, the outcome in assay [16] and in assay [17] was inactive.
As for `CCCCC(CC)COC(=O)c1ccccc1C(=O)OCC(CC)CCCC` (configuration not stated), the compound was called inactive in assay [18], in assay [1], in assay [2], in assay [3], in assay [4] and in [5]. The compound was classed as inactive in [6], in assay [7], in assay [19], in assay [8], in assay [9] and in assay [10]. For the same compound, the compound was classed as inactive in assay [11], in assay [13], in [15], in assay [16] and in assay [17]. Besides, the half-maximal activity concentration (AC50) in assay [12] was 50 µM (active); in assay [14] it was 19 µM (active).

Values taken from PubChem BioAssay (EPA / NIEHS).
